In PubChem BioAssay AID540361 (National Center for Advancing Translational Sciences (NCATS), 2011):
Inconclusive results are not listed. The source made the active and inactive calls. Calls come from the whole dose curve; as a rule, active = well fitted curve in the direction sought with a large enough effect; inconclusive = small, poorly fitted or top-dose-only effect, or another doubt; inactive = no such curve, though single readings can be large or run the other way.

Each compound was assayed against Alpha-galactosidase A (Homo sapiens) (UniProt P06280) (assay: Activators of Human alpha-Glucosidase as a Potential Chaperone Treatment of Pompe Disease: Alpha-Galactosidase Counter Screen). Details: purified human alpha-galactosidase, 4-MU fluorogenic substrate; series mostly up to 57.1 µM; activity change, negative = inhibition: at the top concentration.
Chain of Alpha-galactosidase A (Homo sapiens) (P06280 whole entry, looked up): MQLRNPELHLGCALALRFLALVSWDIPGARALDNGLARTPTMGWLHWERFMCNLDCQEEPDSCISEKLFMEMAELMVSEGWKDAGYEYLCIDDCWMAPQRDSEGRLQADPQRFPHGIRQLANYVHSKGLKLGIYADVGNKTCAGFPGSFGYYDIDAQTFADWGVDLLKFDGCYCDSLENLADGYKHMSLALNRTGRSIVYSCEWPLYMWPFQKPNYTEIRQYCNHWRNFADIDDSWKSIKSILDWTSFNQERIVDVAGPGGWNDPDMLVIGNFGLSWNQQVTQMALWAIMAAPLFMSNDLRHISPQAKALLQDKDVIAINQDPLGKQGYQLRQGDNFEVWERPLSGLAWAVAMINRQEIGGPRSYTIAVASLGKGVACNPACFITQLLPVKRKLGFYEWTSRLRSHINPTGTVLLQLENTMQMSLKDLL
Description: Alpha-glucosidase is responsible for hydrolysis of terminal, non-reducing 1,4-linked alpha-D-glucose residues with release of alpha-D-glucose. It is a lysosomal hydrolase that is required for the degradation of a small percentage (1-3%) of cellular glycogen in human. Deficiency of this enzyme results in glycogen-storage disease type II (GSDII), also referred to as Pompe disease, an autosomal recessive disorder. Structurally normal glycogen is accumulated in lysosomes and cytoplasm in affected patients, primarily in muscle tissues. Excessive glycogen storage within lysosomes may interrupt normal functioning of other organelles and leads to cellular injury. In turn, this leads to enlargement and dysfunction of the entire organ involved (eg, cardiomyopathy and muscle weakness). It has reported that the improper folding and trafficking of alpha-glucosidase resulting from the genetic mutations may account for a significant number of Pompe patients. […] After screening for activators for alpha-glucosidase, we used this counter screen against alpha-galactosidase to test for specificity of the hits. NIH Chemical Genomics Center [NCGC] NIH Molecular Libraries Probe Production Centers Network [MLPCN] MLPCN Grant: MH086442-01 Assay Submitter (PI): Wei Zheng
This is a fluorogenic enzyme assay with 4-methylumbelliferyl-[…] as the substrate and human alpha-galactosidase as the enzyme preparation. Upon the hydrolysis of this fluorogenic substrate, the resulting product, 1. 4-methyllumbelliferone, can be excited at 365 nm and emits at 440 nm which can be detected by a standard fluorescence plate reader. Data were normalized to the controls for basal activity (without enzyme) and 100% activity (with enzyme). In the AC50 values were determined from concentration-response data modeled with the standard Hill equation. Assay buffer: 50 mM citric acid (titrated with potassium phosphate to pH 5.0), 0.005% Tween-20, pH 5.0. (pH 5.0 is an optimal condition for this enzyme assay) 1536-well assay protocol for the human alpha-galactosidase: (1) Add 2 ul/well of enzyme (4 nM final) (2) Add 23 nL compounds in DMSO solution. The final titration was 0.7 nM to 77 uM. (3) Add 1 ul of substrate (400 uM final) (4) Incubate at room temperature for 20 min. (5) Add 2 ul stop solution (1M NaOH and 1M Glycine mixture, pH 10) (6) Detect the assay plate in a ViewLux plate reader (PerkinElmer) with Ex=365 nm and Em=440nm. Keywords: Alpha-glucosidase, Pompe Disease, pharmacological chaperone, chaperone therapy, high throughput screening, alpha-glucosidase inhibitor, MLSMR, MLSCN, NIH Roadmap, qHTS and NCGC

SMILES	activity change, negative = inhibition
c1csc(-c2nc(NCC3CCCO3)c3ccccc3n2)c1 (stereo unspecified)	0% [at 48.8 µM] (inactive)
OCCNc1nc(-c2cccs2)nc2ccccc12	0% (inactive)
O=S(=O)(c1ccc(Cl)cc1)N1CCN(c2nc(Nc3cc(Cl)ccc3O)nc3ccccc23)CC1	0% [at 48.8 µM] (inactive)
CCCN1CNc2c(c(=O)[nH]c(=S)n2Cc2ccc(OC)c(OC)c2)C1	0% (inactive)
CCCN1CNc2c(c(=O)[nH]c(=S)n2CCC(C)(C)C)C1	0% (inactive)
CCCN1CNc2c(c(=O)[nH]c(=S)n2CCc2ccc3c(c2)OCCO3)C1	0% (inactive)
COc1ccc(CCc2c[nH]c(=O)c3cncnc23)cc1OC	-5.98% (inactive)
COc1ccc(CCn2c(=S)[nH]c(=O)c3c(C)cc(C)nc32)cc1OC	19.6% (inactive)
COc1ccc(CCn2c3c(c(=O)[nH]c2=S)CN(C)CN3)cc1OC	0% (inactive)
COc1ccc(CCn2c3c(c(=O)[nH]c2=S)CN(C(C)C)CN3)cc1OC	0% (inactive)
CCCN1CNc2c(c(=O)[nH]c(=S)n2CCc2ccc(C)c(C)c2)C1	0% (inactive)
CCCN1CNc2c(c(=O)[nH]c(=S)n2CCc2cc(C)ccc2C)C1	0% (inactive)
COc1ccc(C#Cc2cnc(Cl)c3cncnc23)cc1OC	3.52% [at 48.8 µM] (inactive)
CCCN1CNc2c(c(=O)[nH]c(=S)n2CCc2ccsc2)C1	0% (inactive)
O=S(=O)(c1ccc(Cl)cc1)N1CCN(c2nc(-c3cccs3)nc3ccccc23)CC1	0% (inactive)
CCCN1CNc2c(c(=O)[nH]c(=S)n2CCc2c(C)cccc2C)C1	0% (inactive)
CCCN1CNc2c(c(=O)[nH]c(=O)n2CCc2ccc(OC)c(OC)c2)C1	0.385% (inactive)
COc1ccc(CCn2c(=S)[nH]c(=O)c3nccnc32)cc1OC	0% (inactive)
COc1ccc(C#Cc2c[nH]c(=O)c3cncnc23)cc1OC	-8.98% (inactive)
CCCN1CNc2c(c(=O)[nH]c(=S)n2CCc2cccc(C)c2C)C1	0% (inactive)
COc1ccc(CCn2c3c(c(=O)[nH]c2=S)CN(c2ccccc2)CN3)cc1OC	0% (inactive)
